Bioassay records as filed in PubChem BioAssay.
IL-1B inflam inh – qHTS for Inhibitors of Inflammasome Signaling: IL-1-beta AlphaLISA Primary Screen. THP-1 LPS/ATP IL-1B secretion, AlphaLISA, 16 h; active compounds read low. activity change, % at 57.5 µM. 360,000 compounds, 4.7% hits. AID 743279, 2014; in the data active means activity change below about -50%; inconclusive means mostly about -30% to -49%
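Secreted IL-1B measured by AlphaLISA bead assay after 16 h compound exposure of THP-1 cells; compounds (final up to 57.5 uM) added 1 h before LPS (250 ng/mL) and ATP (1.25 mM) stimulation; lower signal means less secretion.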
TDP1 block – qHTS Assay for Inhibitors of Tyrosyl-DNA Phosphodiesterase (TDP1); Potency, µM (top dose mostly 130 µM), without a hit: top-dose activity change, negative = inhibition, usual class: inhibitors; recombinant TDP1, AlphaScreen DNA substrate cleavage; 350,000 compounds, 0.28% hits; further: potency means the concentration at half of the fitted maximal effect; nearly all actives have a fitted effect of over 40% in size
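Tdp1 1 nM final; 15 min RT w/ cpd; substrate 15 nM, 5 min; beads 10 ug/ml, 10 min; AlphaScreen read. Neg ctrl: no enzyme.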
CtBP-E1A inh – qHTS Assay for Inhibitors of the CtBP/E1A Interaction; AlphaScreen GST-E1A/His-CtBP binding, 1536-well; active compounds read low; activity change, % (no concentration beside the values); 340,000 compounds, 0.49% hits; AID 651724, 2012; in the data active means activity change below about -65%; inconclusive means mostly about -30% to -63%
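Homogeneous bead-based format: GST-tagged E1A captured on glutathione donor beads, His-tagged CtBP on nickel acceptor beads; compounds precede bead addition by 2 h at 37 °C.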
Six1-Eya2 inh – qHTS Assay for Inhibitors of the Six1/Eya2 Interaction; AlphaScreen GST-Six1/His-Eya2 binding, biochemical; active compounds read low; 360,000 compounds, 0.56% hits; Homeobox protein SIX1 (Homo sapiens) + Protein phosphatase EYA2 (Homo sapiens), …; activity change, % (no concentration beside the values); in the data active means activity change below about -65%; inconclusive means mostly about -30% to -63%
Target sequence (O00167 whole entry, looked up): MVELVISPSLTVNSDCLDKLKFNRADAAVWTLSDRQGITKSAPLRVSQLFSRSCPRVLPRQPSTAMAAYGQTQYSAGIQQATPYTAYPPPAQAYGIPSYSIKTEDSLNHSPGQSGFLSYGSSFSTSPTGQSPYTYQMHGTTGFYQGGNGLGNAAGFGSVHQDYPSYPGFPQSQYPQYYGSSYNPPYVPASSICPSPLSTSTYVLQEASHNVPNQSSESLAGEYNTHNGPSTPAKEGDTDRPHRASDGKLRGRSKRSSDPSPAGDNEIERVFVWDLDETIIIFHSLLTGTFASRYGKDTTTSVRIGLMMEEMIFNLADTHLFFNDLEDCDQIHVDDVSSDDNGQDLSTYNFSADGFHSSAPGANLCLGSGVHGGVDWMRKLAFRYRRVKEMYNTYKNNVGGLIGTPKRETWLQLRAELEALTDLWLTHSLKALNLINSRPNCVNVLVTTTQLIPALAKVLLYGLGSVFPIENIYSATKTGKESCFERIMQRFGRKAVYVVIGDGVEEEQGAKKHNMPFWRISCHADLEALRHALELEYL
Target sequence (Q15475 whole entry, looked up): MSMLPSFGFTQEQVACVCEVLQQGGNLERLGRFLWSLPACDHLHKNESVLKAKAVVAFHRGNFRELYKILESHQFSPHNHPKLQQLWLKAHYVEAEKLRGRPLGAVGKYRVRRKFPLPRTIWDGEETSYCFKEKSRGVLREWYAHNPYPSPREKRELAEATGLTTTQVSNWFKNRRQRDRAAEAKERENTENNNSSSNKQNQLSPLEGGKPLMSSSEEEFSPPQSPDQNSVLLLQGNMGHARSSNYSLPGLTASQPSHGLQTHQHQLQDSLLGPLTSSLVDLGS
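GST-Six1 + His-Eya2 (5X stock: 250/500 nM); Tris pH 8.0, 300 mM NaCl, 0.05% BSA, 0.02% Tween 20; GSH donor/Ni acceptor beads; 1 h 37 °C dark; AlphaScreen readout.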
DT40 TDP1 CPT – qHTS for Inhibitors of human tyrosyl-DNA phosphodiesterase 1 (TDP1): qHTS in cells in presence of CPT | chicken DT40 Tdp1-/-;hTDP1 cells + 20 nM CPT, ATP luminescence, 48 h | Potency, µM (titrated, usually from 46.2 µM), inactives show at the highest dose activity change, negative = growth inhibition, most hits filed as inhibitors | 420,000 compounds, 12% hits | AID 686979, 2013; further: potency means the concentration at half of the fitted maximal effect; nearly all actives have a fitted effect of over 55% in size
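Chicken DT40 Tdp1-/- cells complemented with human TDP1, 400 cells/well, exposed to compounds plus 20 nM camptothecin for at least 48 h at 37 C; viability read as ATP content by CellTiter-Glo luminescence.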
DT40 TDP1 no CPT – qHTS for Inhibitors of human tyrosyl-DNA phosphodiesterase 1 (TDP1): qHTS in cells in absence of CPT; DT40 Tdp1-/- hTDP1 cells, no CPT, ATP luminescence, 48 h; Potency, µM (highest dose often 46.2 µM), without a hit: at the top dose activity change, negative = growth inhibition, hits mostly inhibitors; 420,000 compounds, 15% hits; further: potency means the concentration at half of the fitted maximal effect; nearly all actives have a fitted effect of over 55% in size
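Compound effects on proliferation are scored in DT40 Tdp1-/-;hTDP1 cells in the absence of CPT. ATP levels (CellTiter-Glo luminescence) are recorded after a ≥48 hr, 37 °C incubation.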
* hit, by the source's call; ? = inconclusive; . = no result shown; [ ] = another dose, or the depositor's remark. Shown are actives, neighbours in structure and some others; about 18% of the full set was active somewhere. Unless noted, the call rests on the fitted dose curve; in most records, active means well fitted curve in the direction sought with a large enough effect; inconclusive means small, poorly fitted or top-dose-only effect, or another doubt; inactive means no such curve, though single readings can be large; an effect the other way counts as inactive or inconclusive. On the % scale 0 is the no-effect control and ±100 the full control effect.

SMILES	IL-1B inflam inh	TDP1 block	CtBP-E1A inh	Six1-Eya2 inh	DT40 TDP1 CPT	DT40 TDP1 no CPT
CC(C)c1ccc2c(c1)NC(c1ccncc1)=NC(c1cccs1)=N2	.	7%	.	.	?	16µM*
CCOC(=O)c1ccc(NC(=S)N(CCN2CCCCCC2)Cc2cccs2)cc1	-3	4%	-3	0	?	15µM*
Nc1nc2sc3c(c2c(=O)s1)CCCC3	14	7%	-23	-21	-27%	0%
O=S(=O)(c1ccc2c(c1)OCCO2)N1CCN(CCc2ccccc2)CC1	.	3%	.	.	-29%	-13%
Cc1cc(NCCc2ccccc2F)n2ncnc2n1	0	4%	0	5	0%	?
CO[C@H]1CN(C)C(=O)c2ccc(NC(=O)C3CCC3)cc2OC[C@H](C)N(CC2CCCCC2)C[C@@H]1C	15	.	1	-6	?	21µM*
COc1ccc(S(=O)(=O)N2CCCC(C(=O)NCCc3ccccc3)C2)cc1 (configuration not stated)	-26	0%	23	10	1%	?
Cc1cccc(NC(=O)CNC(=O)c2ccc3c(c2)OCO3)n1	2	0%	3	0	-7%	-10%
CCN(CC(=O)Nc1ccccc1-c1ccccc1)Cc1nc2ccccc2c(=O)[nH]1	46	5%	4	-3	5.8µM*	4.6µM*
O=C(CSCc1c(F)cccc1Cl)NCCSCc1ccco1	-14	3%	-3	-8	20%	-16%
O=C(NNC(=O)c1ccc(-c2ccccc2)cc1)c1ccccc1	-10	-5%	-3	-2	-18%	-6%
CCCC(C(=O)NCC1CCCO1)N(C(=O)CNS(=O)(=O)c1ccccc1)c1ccc(F)cc1 (configuration not stated)	23	2%	14	-6	12%	?
COc1ccc(CNC(=O)[C@H](C)[C@@H]2C[C@@]2(C)[C@@H](NC(=O)OCc2ccccc2)c2ccccc2)cc1OC	-27	-8%	-3	?	15µM*	12µM*
CN(C(=O)c1ccc(NC(=O)Cc2ccc(NC(=O)C3CCN(C(=O)CCc4ccccc4)CC3)cc2)cc1)C1CCCC1	19	.	3	0	23µM*	21µM*
CCN(Cc1cnn(C)c1)C(=O)c1ccc2nc(Cc3cccc(Cl)c3)oc2c1	0	7%	-1	-7	23µM*	23µM*
CC1=CC(C)(C)N=C(Nc2ccc(C)cc2)S1	-65*	3%	102	3	?	?
CC(=O)c1cc(CN2CCN(CCC(C)C)C(CCO)C2)cs1 (configuration not stated)	7	-4%	7	0	16µM*	?
Cc1cccc(NC(=O)CSc2nc3ccccc3c(=O)n2C)c1	-71*	3%	-1	0	?	?
Cn1ncc2c(N3CCOCC3)ncnc21	-11	-3%	-13	-8	-25%	-18%
O=C(Nc1nnc(-c2ccco2)o1)c1ccc(S(=O)(=O)N2CCCC2)cc1	50	8%	-14	-4	?	?
CN1C(=O)C[C@H](C(=O)O)[C@@H]1c1cccnc1	.	13%	.	.	.	.
CC(=O)Oc1ccc2nc(-c3ccco3)oc(=O)c2c1	30	.	0	-8	?	?
CSc1nc(-c2ccccc2)nc(N2CCN(C)CC2)c1C(C)=O	0	4%	-6	-13	-5%	?
COc1ccc(/C=C2\SC(=S)N(CCCC(=O)N3CCCCC3CCO)C2=O)cc1 (configuration not stated)	-9	9%	?	-13	?	?
Cc1nc(NC(=O)c2ccccc2)sc1C1(C)CC(c2c(Cl)cccc2Cl)=NO1 (configuration not stated)	38	5%	-24	-9	23µM*	?
SMILES	IL-1B inflam inh	TDP1 block	CtBP-E1A inh	Six1-Eya2 inh	DT40 TDP1 CPT	DT40 TDP1 no CPT
CCN(CCCNC(=O)C1CCC(=O)N1Cc1ccc(C)cc1)c1cccc(C)c1 (configuration not stated)	-4	2%	1	-10	13µM*	23µM*
COc1ccc(N(CC(=O)NCc2ccco2)S(C)(=O)=O)cc1Cl	3	3%	0	-5	15%	-2%
Cc1c(C(=O)Nc2ccccc2Cl)oc2ccc(S(=O)(=O)N3CCCCCC3)cc12	.	8%	.	.	5.8µM*	13µM*
COc1cccc(C(=O)NCCc2csc(-c3ccc(Cl)cc3)n2)c1	.	7%	.	.	16µM*	?
CCOC(=O)C1CCCN(C(=O)c2ccc(-c3ccc([N+](=O)[O-])cc3)o2)C1 (configuration not stated)	-22	.	-2	?	12µM*	12µM*
Cc1ccc(C)c(NC(=O)CN(C)C(=O)c2ccccn2)c1	13	.	3	14	5%	1%
O=C(Cc1ccccc1)NNC(=O)Nc1cccc(Cl)c1	-18	5%	1	0	-24%	-17%
Cc1ccc(S(=O)(=O)c2nnn3c2nc(NCCc2ccccc2)c2sccc23)cc1	.	5%	.	.	16µM*	?
COc1ccc2c(C)c(CC(=O)NCc3ccccc3Cl)c(=O)oc2c1OC	.	2%	.	.	-14%	-5%
Cc1ccc(CSc2ccc3nnc(CCNS(=O)(=O)c4ccc(C)cc4)n3n2)cc1	.	8%	.	.	16µM*	?
Oc1cc(-n2cccn2)c(O)cc1-n1cccn1	-3	9%	.	-14	5.8µM*	4.1µM*
COc1cc(S(=O)(=O)N2CCCCCC2)c(OC)cc1Br	-17	-1%	-1	9	?	?
COc1ccccc1-n1c(=S)sc2c(=O)n(Cc3ccco3)c(SC)nc21	-10	9%	?	-30	-11%	-12%
CC(C)OCCCNC(=S)Nc1ccc(S(N)(=O)=O)cc1	10	-6%	10	2	23µM*	?
C=CCn1nc([N+](=O)[O-])nc1Sc1cccc2cccnc12	-99*	6%	-95*	-94*	5.2µM*	4.1µM*
